# From PubChem BioAssay AID588664 (The Scripps Research Institute Molecular Screening Center, 2011)
# Among all 360,000 compounds or so, about 1,400 (0.39%) were called active. What follows is part of a selection rich in actives, with near analogues and random picks from the rest. Values without a mark were called inactive. Rule as the data show it: active = inhibition above about 5% (passing the limit was not always enough); inactive = the rest.
# Target: Tyrosine-protein kinase ABL1 (Homo sapiens) + Ras and Rab interactor 1 (Homo sapiens) (UniProt P00519+Q13671)
# Experiment: disruptors of human Abl and Rin1 association – biochemical, TR-FRET, primary screen (AID 588664)
# Conditions: TR-FRET Rin1/Abl binding, at 7.35 µM, stronger effect = higher value
# Chain of Tyrosine-protein kinase ABL1 (Homo sapiens) + Ras and Rab interactor 1 (Homo sapiens) (P00519 whole entry, looked up): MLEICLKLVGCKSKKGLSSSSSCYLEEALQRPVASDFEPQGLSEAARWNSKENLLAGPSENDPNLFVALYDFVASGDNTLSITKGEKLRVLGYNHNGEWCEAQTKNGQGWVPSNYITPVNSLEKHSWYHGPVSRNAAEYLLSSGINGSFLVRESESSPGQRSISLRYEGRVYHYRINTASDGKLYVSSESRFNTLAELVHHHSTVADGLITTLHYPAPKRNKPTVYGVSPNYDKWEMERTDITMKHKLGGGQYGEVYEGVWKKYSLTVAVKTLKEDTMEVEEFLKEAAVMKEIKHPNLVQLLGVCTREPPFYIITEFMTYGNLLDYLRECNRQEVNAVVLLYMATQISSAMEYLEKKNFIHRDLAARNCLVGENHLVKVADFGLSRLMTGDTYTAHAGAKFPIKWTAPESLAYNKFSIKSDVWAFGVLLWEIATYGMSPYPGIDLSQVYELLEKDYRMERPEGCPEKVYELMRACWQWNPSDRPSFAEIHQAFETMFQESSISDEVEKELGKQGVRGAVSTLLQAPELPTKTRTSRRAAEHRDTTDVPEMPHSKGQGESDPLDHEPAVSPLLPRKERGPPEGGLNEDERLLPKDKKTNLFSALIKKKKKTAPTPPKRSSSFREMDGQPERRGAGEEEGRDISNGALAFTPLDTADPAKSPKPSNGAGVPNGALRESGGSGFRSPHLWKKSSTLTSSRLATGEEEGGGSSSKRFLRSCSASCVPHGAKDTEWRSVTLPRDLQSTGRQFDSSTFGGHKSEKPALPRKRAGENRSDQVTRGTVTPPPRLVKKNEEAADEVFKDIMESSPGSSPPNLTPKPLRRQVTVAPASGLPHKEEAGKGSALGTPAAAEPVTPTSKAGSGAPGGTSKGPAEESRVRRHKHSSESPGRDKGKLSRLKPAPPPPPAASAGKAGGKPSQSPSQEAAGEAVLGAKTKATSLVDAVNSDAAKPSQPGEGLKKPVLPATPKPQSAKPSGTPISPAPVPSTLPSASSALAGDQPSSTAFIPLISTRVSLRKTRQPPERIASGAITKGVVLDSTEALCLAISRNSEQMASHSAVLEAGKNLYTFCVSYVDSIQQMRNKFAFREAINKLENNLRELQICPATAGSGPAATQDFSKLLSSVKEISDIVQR
# Chain of Tyrosine-protein kinase ABL1 (Homo sapiens) + Ras and Rab interactor 1 (Homo sapiens) (Q13671 whole entry, looked up): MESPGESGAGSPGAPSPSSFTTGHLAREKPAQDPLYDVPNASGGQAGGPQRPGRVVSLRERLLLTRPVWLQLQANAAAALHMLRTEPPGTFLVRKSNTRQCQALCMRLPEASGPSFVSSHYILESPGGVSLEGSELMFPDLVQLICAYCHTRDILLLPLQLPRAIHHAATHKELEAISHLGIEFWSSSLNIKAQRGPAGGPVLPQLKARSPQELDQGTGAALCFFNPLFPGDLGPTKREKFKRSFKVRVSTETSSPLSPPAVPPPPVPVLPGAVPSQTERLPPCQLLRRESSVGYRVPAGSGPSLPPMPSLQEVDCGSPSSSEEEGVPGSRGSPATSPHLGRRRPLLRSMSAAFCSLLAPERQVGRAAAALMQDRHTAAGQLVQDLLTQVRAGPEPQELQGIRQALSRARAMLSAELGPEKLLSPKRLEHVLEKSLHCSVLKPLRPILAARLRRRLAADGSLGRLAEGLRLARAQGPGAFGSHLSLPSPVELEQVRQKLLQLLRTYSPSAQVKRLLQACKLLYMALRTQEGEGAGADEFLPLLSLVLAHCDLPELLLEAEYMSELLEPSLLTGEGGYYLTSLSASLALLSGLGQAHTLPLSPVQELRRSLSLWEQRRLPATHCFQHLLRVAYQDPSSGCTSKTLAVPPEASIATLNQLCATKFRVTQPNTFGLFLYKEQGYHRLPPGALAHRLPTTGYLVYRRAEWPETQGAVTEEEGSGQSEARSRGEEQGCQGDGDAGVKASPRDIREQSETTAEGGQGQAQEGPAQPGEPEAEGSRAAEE
row,SMILES,inhibition
1,CC(C)(C)NC(=O)NC(=O)COC(=O)Cn1c(C(F)(F)F)nc2ccccc21,2.76%
2,COC(=O)CN1C(C)=Nc2ccc(Br)cc2C1c1ccccc1 (stereo unspecified),0.76%
3,CCOC(=O)C(CCOc1cccc(CC)c1)C(=O)OCC,0.47%
4,C=CCc1cc(C)ccc1OCCCn1ccnc1,0.39%
5,COc1ccc(-c2cc(C(F)(F)F)n3nc(C(=O)N4CCOCC4)c(Cl)c3n2)cc1,0.58%
6,Cc1cc(C)n(CCNCc2c(C(=O)N3C[C@@H](C)O[C@@H](C)C3)nc3ccc(Cl)cn23)n1,5.28%
7,Cc1cc(C)c(C=NNc2nc3c([nH]2)c(=O)n(C)c(=O)n3C)c(C)c1,4.38%
8,COc1cccc2c(O)cc(=O)n(C)c12,-0.91%
9,C#CCOCCOCCOCCNc1nc(N2CCN(C(=O)[C@H](Cc3ccc(O)cc3)n3cc(C(N)CC(C)C)nn3)CC2)nc(N2CCN(C(=O)[C@H](CCC(=O)O)n3cc(C(N)[C@H](C)CC)nn3)CC2)n1 (stereo partly specified),2.63%
10,C=C1c2c(Cl)ccc(O)c2C(O)=C2C(=O)[C@]3(O)C(O)=C(C(N)=O)C(=O)[C@@H](N(C)C)[C@@H]3[C@@H](O)C12 (stereo partly specified),20.6% (active)
11,Cc1ccc(S(=O)(=O)NCCC(=O)NNC(=O)C2COc3ccccc3O2)cc1 (stereo unspecified),-0.47%
12,CN(C(=O)c1ccc(NC(=O)Cc2cccc(NC(=O)C3CCN(C(=O)c4ccccc4)CC3)c2)cc1)C1CC1,16.1% (active)
13,CCOc1ccc(N(CC)S(=O)(=O)c2cccc3nsnc23)cc1,-2.8%
14,CN(CC(=O)Nc1ccc(S(=O)(=O)N2CCCC2)cc1)Cc1ccc(Cl)c(Cl)c1,-4.78%
15,Cc1cccc(C)c1NC(=O)CN1CCN(c2ccc(F)cc2)CC1,2.38%
16,COc1cccc(N2C(=O)C3CCCN3C2c2ccc(F)cc2)c1 (stereo unspecified),1.17%
17,C[C@H](CO)N1C[C@H](C)[C@@H](CN(C)C(=O)C2CCCCC2)OCc2cnnn2CCCC1=O,-1.65%
18,NC(=O)c1ccsc1NC(=O)COC(=O)Cc1n[nH]c(=O)c2ccccc12,1.63%
19,CCOC(=O)CN(C(=O)COc1nc(C)cc(C)c1C#N)c1ccc(Cl)cc1,6.34% (active)
20,COc1cc2c(cc1CNC[C@H]1O[C@@H](n3cnc(C(N)=O)n3)[C@H](O)[C@@H]1O)OCO2,-2.98%
21,O=C(CSCc1ccc([N+](=O)[O-])cc1)Nc1cccc(C(=O)Nc2ccccc2C(=O)O)c1,11.8% (active)
22,CSc1ncnc2c1ncn2CCCNCc1ccco1,-1.36%
23,Cc1cc(-c2ccc(C)c(S(=O)(=O)NC(C)Cc3ccco3)c2)on1 (stereo unspecified),4.85%

row,SMILES,inhibition
1,CCOC1CCCCC1NS(=O)(=O)c1ccc(Cl)cc1 (stereo unspecified),-1.9%
2,CCCS(=O)(=O)Nc1c(C(=O)O)[nH]c2ccccc12,0.58%
3,CSc1ncnc2c1ncn2CC(=O)C1CCC2C3CCC4=CC(=O)CCC4(C)C3CCC12C (stereo unspecified),13.2% (active)
4,CCOC(=O)N1CCN(Cc2oc(CO)cc(=O)c2O)CC1,1.56%
5,Cc1ccc(C2CC(c3cccc(C)c3)n3nc(N)nc3N2)cc1 (stereo unspecified),-1.41%
6,Cc1cccc(C)c1NC(=O)CNC(=O)c1ccc2c(c1)OCCO2,1.15%
7,O=C(c1ccc(NS(=O)(=O)c2ccc3[nH]c(=O)[nH]c3c2)cc1)N1CCCCC1,2.64%
8,CN(C)C=NC(=O)c1cccn1-c1ncc(C(F)(F)F)cc1Cl,1.65%
9,CCc1nnc(NC(=O)C2CCN(C(=O)c3ccccc3C)CC2)s1,-1.24%
10,COc1cc2c(cc1O)C(SC)=NC(C)(C)C2,2.88%
11,CC(=O)Nc1ccc(NC(=O)CN2C(=O)COc3ccc(S(=O)(=O)N4CCCCC4)cc32)cc1,2.56%
12,Fc1ccc(-c2ccc(CNCc3ccccn3)o2)cc1Cl,-2.17%
13,COc1ccc(-c2c(C)nn3c(N4CCC(C(=O)N5CCCCC5)CC4)cc(C)nc23)cc1OC,-0.97%
14,Cc1cc(=O)oc2cc(OCC(=O)N3CCN(c4ccc(F)cc4)CC3)c(Cl)cc12,-4.94%
15,c1ccc(Cc2nn3c(Cn4cnc5ccccc54)nnc3s2)cc1,6.72%
16,Cn1cc(CN2CCCC(CO)C2)c(-c2ccc(Oc3ccccc3)cc2)n1 (stereo unspecified),1.99%
17,Cc1sc2ncn(CC(=O)NCCN(C)C)c(=O)c2c1S(=O)(=O)N1CCC(C)CC1,-2.5%
18,O=C(O)c1cccc2c1C(=O)N(C1CCCC1)C2,-1.46%
19,C=CCn1cc(C(=O)NCc2ccc(Cl)cc2)c(=O)c2cc(S(=O)(=O)N(CC)CC)ccc21,6.23% (active)
20,CCOC(=O)N1CCN(C(=O)C2CCN(S(=O)(=O)c3cc(Cl)ccc3OCC)CC2)CC1,3.03%
21,CCc1ccc(CNC(=O)C2CCN(c3nnc(C)c4c(C)n(-c5ccc(C)cc5)nc34)CC2)cc1,-2.17%
22,CCOC(=O)c1cn[nH]c1NC(=S)Nc1ccccc1,-0.64%
23,Cc1ccc(-n2c(SCC(=O)NCc3ccc4c(c3)OCO4)nnc2-c2cccnc2)c(C)c1,8.97% (active)

row,SMILES,inhibition
1,CCOCCCNC(=O)C(NC(=O)Cc1c[nH]c2ccccc12)c1ccc(OC)cc1 (stereo unspecified),-1.97%
2,CCc1ccc(CNC(=O)C2CCCN(c3nc4ccccc4o3)C2)cc1 (stereo unspecified),1.27%
3,CCOCCCNC(=S)Nc1ccc2nc(N3CCN(CC)CC3)cc(C)c2c1,-3.64%
4,O=c1oc2ccccc2cc1-c1cn(-c2ccccc2)c(=S)[nH]1,-2.16%
5,COc1ccc(NC(=O)CSc2nnc(-c3ccccc3F)n2C2CC2)cc1S(N)(=O)=O,-3.31%
6,CCCOc1ccc(C2C(C(=O)c3ccc(C)o3)=C(O)C(=O)N2CCCn2ccnc2)cc1 (stereo unspecified),-89.7%
7,COc1ccc(N(CC(=O)NC2CCCCC2)S(=O)(=O)c2c(C)[nH]c(=O)[nH]c2=O)cc1,0.98%
8,CC(CCO)Nc1nc2c([nH]1)c(=O)n(C)c(=O)n2C (stereo unspecified),7.16% (active)
9,CCOc1c2ccc(C(=O)NCc3ccc(OC(F)(F)F)cc3)cc2nn1C,3.17%
10,CN(C(=O)c1cccc(NC(=O)Cc2cccc(NC(=O)C3CCCN(C(=O)C4CC4)C3)c2)c1)C1CCC1 (stereo unspecified),1.65%
11,C=CCN(C(=O)Cn1ncc2c1-c1cc(C)ccc1OC2)c1ccccc1,2.13%
12,CCOc1cc(C(=S)N2CCOCC2)ccc1O,-1.01%
13,CCN(Cc1ccccc1)C(=O)CCS(=O)(=O)c1ccc2c(c1)oc(=O)n2C,-4.23%
14,COc1ccc(N2C(=O)C3CCCN3C2c2cc(OC)c(OC)cc2OC)cc1 (stereo unspecified),-1.54%
15,CCOc1ccccc1NC(=O)COc1ccc(S(=O)(=O)N2CCCC2)cc1,2.38%
16,Oc1c(C(c2ccccn2)N2CCOCC2)ccc2cccnc12 (stereo unspecified),27% (active)
17,CCOC(=O)COc1nc(C)cc(C(F)(F)F)c1C#N,0.37%
18,Cn1c(=O)cc(SCC(=O)N2CCCC2)c2cc(Cl)ccc21,-25.5%
19,O=C(Nc1ccc2c(c1)[C@@H]1C[C@@H](CC(=O)N3CCCCC3)O[C@@H](CO)[C@@H]1O2)NC1CCCCC1,2.19%
20,CC(=O)NC(c1cccs1)c1cc(Br)c2cccnc2c1O (stereo unspecified),14.8% (active)
21,C#CCN(N(C)c1ncc(C(F)(F)F)cc1Cl)S(=O)(=O)c1ccc2ccccc2c1,0.28%
22,COC(=O)c1ccccc1OCC(=O)N1CCN(c2ccc(Cl)cc2)CC1,3.93%
23,COc1cc(CNc2ncnc3c2ncn3[C@H]2CN(Cc3cccs3)C[C@@H](CO)O2)cc(OC)c1OC,3.5%

row,SMILES,inhibition
1,CC(OC(=O)c1ccccc1NCCO)C(=O)Nc1ccnn1C(C)C (stereo unspecified),44.6% (active)
2,COc1ccc(CCC(=O)Nc2ccc(Cl)c(S(=O)(=O)N3CCOCC3)c2)cc1OC,0.12%
3,Cc1cccc(N)c1SC1CCCCC1O (stereo unspecified),-2.16%
4,Cc1cc(=O)n2nc(N3CCCC(C(=O)N4CCN(C)CC4)C3)sc2n1 (stereo unspecified),1.05%
5,O=C(O)/C(=C/c1cccnc1)NC(=O)c1ccccc1,-1.66%
6,O=C(NNc1c2ccccc2nc2ccccc12)c1cc2ccccc2cc1O,5.94% (active)
7,COc1ccc(S(=O)(=O)N2CCCCC2)cc1NC(=O)COc1ccccc1,0.41%
8,CC(C)CNS(=O)(=O)c1ccc(C(=O)Nc2ccc3c(c2)OCO3)cc1,12.8% (active)
9,COc1cc(C(=S)N2CCOCC2)ccc1O,11% (active)
10,Oc1cccc2cc(-c3ccncc3)cnc12,13.3% (active)
11,NC(=O)c1ccc(CN2CCC(Cc3ccccc3)CC2)cc1,1.83%
12,C=CCn1c(SCC(=O)c2c(N)n(C)c(=O)n(C)c2=O)nc2sc(CC)cc2c1=O,-0.41%
13,CN(C)S(=O)(=O)c1ccc(N2CCCC2)c(C(=O)Nc2cccc(F)c2)c1,7.03%
14,C[C@@H]1CN([C@H](C)CO)S(=O)(=O)c2ccc(C#C[C@@H](C)O)cc2O[C@@H]1CN(C)Cc1ccc(-c2ccccc2)cc1,36.5% (active)
15,C=CCn1c2ccccc2c2nnc(SC(CC)C(=O)Nc3nc(C)c(C(=O)OCC)s3)nc21 (stereo unspecified),2.82%
16,CCN(CC)S(=O)(=O)c1ccc(N(C)Cc2ccc(C(F)(F)F)cc2)nc1,0.97%
17,COc1ccccc1C(CNC(=O)c1ccc(C)c(S(=O)(=O)N2CCCCC2)c1)N(C)C (stereo unspecified),1.36%
18,N#Cc1ccccc1NC(=O)COc1c(Br)cc(Br)c2cccnc12,-0.22%
19,CCCC(=O)C1=C(N(C)c2ccccc2)CC(C)(C)C(C(=O)OC)C1=O (stereo unspecified),0.08%
20,CCOc1cccc(-c2nnc(SCC(=O)NC3CC3)n2C)c1,-0.29%
21,COCCNC(=O)COc1ccc(N(C)S(=O)(=O)c2ccc3ccccc3c2)cc1,1.04%
22,O=C(Nc1ccc(S(=O)(=O)Nc2ncccn2)cc1)c1cncc(Br)c1,11.3% (active)
